A word on the inhibition: it is the drop in the measured response relative to a control, in per cent.

Common to all, as to assay type: functional
Experiment [1] addresses Solute carrier family 2, facilitated glucose transporter member 1 (Homo sapiens) (UniProt P11166). Kind of experiment: ST_JUDE_LEISH: Cytotoxicity at 2uM final concentration against transgenic Leishmania Mexicana promastigotes LmGLUT1 that are glucose transport deficient and complemented with the human glucose transporter GLUT1. Activity is measured by DNA content using SYBR green in vitro.

The target in experiment [2] is Hexose transporter 1 (Plasmodium falciparum) (UniProt O97467). As to the kind of experiment: ST_JUDE_LEISH: Cytotoxicity at 2uM final concentration against transgenic Leishmania Mexicana promastigotes LmPfHT that are glucose transport deficient and complemented with the Plasmodium falciparum hexose transporter. Activity is measured by DNA content using SYBR green in vitro.

The target in experiment [3] is Glucose transporter (Leishmania mexicana) (UniProt O61059). Kind of experiment: ST_JUDE_LEISH: Cytotoxicity at 2uM final concentration against transgenic Leishmania Mexicana promastigotes LmGT2 that are glucose transport deficient and complemented with the L. Mexicana glucose transporter 2. Activity is measured by DNA content using SYBR green in vitro.

Chain of Solute carrier family 2, facilitated glucose transporter member 1 (Homo sapiens) (P11166 whole entry): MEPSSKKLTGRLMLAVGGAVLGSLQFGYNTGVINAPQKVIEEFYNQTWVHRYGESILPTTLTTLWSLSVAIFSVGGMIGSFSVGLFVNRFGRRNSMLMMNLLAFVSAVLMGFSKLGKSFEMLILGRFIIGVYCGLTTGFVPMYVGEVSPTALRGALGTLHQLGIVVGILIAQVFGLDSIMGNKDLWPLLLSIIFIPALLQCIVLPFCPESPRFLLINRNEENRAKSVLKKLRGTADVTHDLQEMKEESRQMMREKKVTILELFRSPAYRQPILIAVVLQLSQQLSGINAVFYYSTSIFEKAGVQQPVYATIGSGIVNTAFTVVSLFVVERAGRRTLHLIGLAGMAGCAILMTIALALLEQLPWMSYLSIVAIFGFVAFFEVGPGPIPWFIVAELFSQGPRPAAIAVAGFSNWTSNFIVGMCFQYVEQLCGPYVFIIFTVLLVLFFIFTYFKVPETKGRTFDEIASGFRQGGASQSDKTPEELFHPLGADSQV

Regarding `CS(=O)(=O)CCNCc1nc(-c2ccc3c(Nc4ccc(Oc5ccccn5)cc4)ccnc3c2)cs1`, the inhibition amounted to 5.17% in experiment [1], 4.96% in experiment [2] and 2.64% in experiment [3].

Regarding `CN1CCN(CCCN(Cc2csc(-c3ccc(CNCc4ccccc4)cc3)n2)C(=O)c2cc(F)cc(F)c2)CC1`, the inhibition in experiment [1] came out at 4.63%; in experiment [2] it was 2.02%; in experiment [3] it was 1.42%.

On to `CCc1cn(C)c2c(N3CCCC3=O)cc(C(=O)N[C@@H](Cc3ccccc3)[C@H](O)CNC3CCCCC3)cc12`, for which the inhibition is 10.2% in experiment [1], 11% in experiment [2] and 11.5% in experiment [3].

As to `CCOC(=O)NC1=NC(C)(C)N(OCc2cccc3c2ccc2ccccc23)C(NC(=O)OCC)=N1`, the results for the inhibition in experiment [1], in experiment [2] and in experiment [3] were 10.7%, 11.1% and 10.3%, respectively.

With `Cc1ccc(NC(=O)c2ccc3ncccc3c2)cc1OC1CCN(CCC(C)C)CC1`, the inhibition was 3.07% in experiment [1], 2.35% in experiment [2] and 4.09% in experiment [3].

In the case of `Cc1cccc2nc(-c3cccc(-c4cccc(CNCC5CCCO5)c4)c3)[nH]c12` (centres undefined), the inhibition in experiment [1] worked out at 1.16%; in experiment [2] it was 0.17%; in experiment [3] it was 1.17%.

Take `CC(=O)Nc1cccc(C(=O)Nc2cccc(-c3ccc(-c4nc5cc(C(F)(F)F)ccc5[nH]4)s3)c2)c1`: the results for the inhibition in experiment [1], in experiment [2] and in experiment [3] were 0.34%, 0.52% and 0.89%, respectively.

Take `Cc1cccc2nc(-c3cccc(-c4cccc(NC(=O)NCc5ccccc5)c4)c3)[nH]c12`: the inhibition in experiment [1] was 3.73%; in experiment [2], 5.29%; in experiment [3] it was -4.27%.

As for `COc1ccc2nc(C)cc(N/N=C/c3cccc([N+](=O)[O-])c3)c2c1`, the inhibition is 8.97% in experiment [1], 7.38% in experiment [2] and 7.7% in experiment [3].

Take `CC(C)C[C@H](NC(=O)c1cc(-c2ccc(C(C)(C)C)cc2)no1)C(=O)O.CC(C)C[C@H](NC(=O)c1conc1-c1ccc(C(C)(C)C)cc1)C(=O)O`: the results for the inhibition in experiment [1], in experiment [2] and in experiment [3] were 1.21%, 0.89% and 0.84%, respectively.

With `O=C(CSc1nccn1Cc1ccco1)Nc1cc(C(F)(F)F)ccc1Cl`, the inhibition in experiment [1] came to 13.1%; in experiment [2], 10.5%; in experiment [3], 9.28%.

For `Cc1ccc2c(=NN=Cc3ccc(Cl)cc3)cc(C)[nH]c2c1`, the inhibition in experiment [1] was determined as 4.64%; in experiment [2] it was 4.7%; in experiment [3], 2.66%.

In the case of `O=C(c1cccc(-c2ccc(-c3nc4cc(C(F)(F)F)ccc4[nH]3)cc2)c1)N1CCCCC1CN1CCC(O)C1` (centres undefined), the inhibition in experiment [1] came to 0.99%; in experiment [2], 1.44%; in experiment [3], 2.26%.

In the case of `Cc1cc(=NN=Cc2ccccc2Cl)c2cc(C(F)(F)F)ccc2[nH]1`, the inhibition in experiment [1] is -0.33%; in experiment [2] it was -0.65%; in experiment [3], 1.27%.

As for `CCCC(C(CC1CCC(C)CC1)C(=O)NC(CCCNc1ncccn1)C(=O)Nc1nccs1)N(O)C=O` (centres undefined), the inhibition in experiment [1] was 3.88%; in experiment [2], 3.89%; in experiment [3] it was 5.63%.

With `CCOc1ccc(NC(=O)c2ccc(NCCCN3CC(C)CC(C)C3)c([N+](=O)[O-])c2)cc1` (centres undefined), the inhibition came out at 2.9% in experiment [1], 0.9% in experiment [2] and 1.09% in experiment [3].

Consider `COc1cc(C)c(NC(=O)c2cccc3c(=O)c(C)c(-c4ccccc4)oc23)cc1OC`, for which the inhibition in experiment [1] is 6.49%; in experiment [2], -0.38%; in experiment [3] it was -1.52%.

For the compound `CN1CCC(NCc2cccc(-c3cnc(NCc4ccccc4)nc3)c2)CC1`, the inhibition stood at 0.74% in experiment [1], 2.79% in experiment [2] and 1% in experiment [3].

As to `CCN(CC)c1ccc(C(c2ccc(N(CC)CC)cc2)c2cccc([N+](=O)[O-])c2)cc1`, the inhibition in experiment [1] came to 15.2%; in experiment [2], 13.8%; in experiment [3], 11.1%.

On to `Cc1cccc(N2C(N)=NC(N)=NC2(C)C)c1C`, for which the inhibition in experiment [1] came to 0.74%; in experiment [2], 1.41%; in experiment [3], 1.09%.

In the case of `CCCCCN1CCCC(NS(=O)(=O)c2ccc(C(=O)Nc3ccc(C(F)(F)F)cc3)cc2)C1` (centres undefined), the inhibition was found to be 6.19% in experiment [1], 4.12% in experiment [2] and 1.89% in experiment [3].

With `CCC(C)c1ccc(Nc2nc(C)cc(N(CC)CCCN3CCCCC3)n2)cc1` (centres undefined), the inhibition in experiment [1] is -1.09%; in experiment [2], 0.87%; in experiment [3], 1.67%.

Turning to `Cc1cccc2nc(-c3ccc(-c4ccc(CN5CCN(CCN6CCOCC6)CC5)cc4)s3)[nH]c12`, the inhibition in experiment [1] stood at 2.9%; in experiment [2], 3.89%; in experiment [3] it was 1.02%.

On to `CCOC(=O)CCc1cc(F)c(F)c(OC[C@H](O)CNC(C)(C)C(O)c2ccc3ccccc3c2)c1` (some centres undefined), for which the results for the inhibition in experiment [1], in experiment [2] and in experiment [3] were 0.06%, 0.61% and 0.21%, respectively.

For the compound `COc1ccc(OCCCN2CCN(CC(c3ccc(F)cc3)N3CCN(C(C)C)CC3)CC2)c2ccccc12` (centres undefined), the inhibition in experiment [1] amounted to 5.57%; in experiment [2] it was 5.69%; in experiment [3] it was 5.07%.

Consider `CCc1ccc(NC(=O)c2cccc(CN3CCCN(Cc4cccc(O)c4)CC3)c2)cc1`, for which the inhibition in experiment [1] was found to be 3.9%; in experiment [2], 3.08%; in experiment [3] it was 2.2%.

Take `Cc1cc(O)c(-c2cc(C(=O)Nc3cccnc3)[nH]n2)cc1C`: the inhibition in experiment [1] came out at 7.05%; in experiment [2], 4.46%; in experiment [3] it was 4.37%.

Take `CO/C(=C\C=C\c1cc2cc(Cl)c(Cl)cc2[nH]1)C(=O)NCCCN1CCN(C2CCCCC2)CC1`: the inhibition in experiment [1] came to 8.66%; in experiment [2] it was 5.7%; in experiment [3] it was 2.31%.

Regarding `CON=C1CCC(Cn2ccnc2)(c2ccc(Cl)cc2Cl)CC1` (centres undefined), the inhibition is 7.4% in experiment [1], 2.3% in experiment [2] and 4.22% in experiment [3].

Consider `Cc1cc(N[C@@H](CC(C)C)C(=O)NCCOc2ccccc2)nc(NCC2CCCCC2)n1`, for which the inhibition in experiment [1] was 3.08%; in experiment [2], 9.67%; in experiment [3] it was 6.41%.

Consider `COc1cc2ccccc2c(OC)c1CNCCCCCCNCc1c(OC)cc2ccccc2c1OC`, for which the inhibition in experiment [1] is 11.1%; in experiment [2] it was 7.88%; in experiment [3] it was 12.4%.

For `COc1ccc2nc3cc(Cl)ccc3c(NCCCCN3CCNCC3)c2c1`, the inhibition turned out to be 6.28% in experiment [1], 6.49% in experiment [2] and 3.51% in experiment [3].

As to `CC1(C)CC(NC(=O)NC2CCN(Cc3ccccc3)CC2)CC(C)(CNC(=O)NC2CCN(Cc3ccccc3)CC2)C1` (centres undefined), the inhibition in experiment [1] worked out at 5.31%; in experiment [2], 5.93%; in experiment [3], 1.3%.

In the case of `O=C1Nc2ccc3ncccc3c2/C1=C/Nc1ccc(N2CCN(CCO)CC2)cc1`, the inhibition in experiment [1] worked out at 2.74%; in experiment [2], 2.28%; in experiment [3], 2.47%.

Turning to `CC12CCC(=O)N1C(C(=O)Nc1cccc(C(=O)Nc3cccc(C(F)(F)F)c3)c1)CS2` (centres undefined), the inhibition in experiment [1] is 5.52%; in experiment [2] it was 6.47%; in experiment [3], 6.41%.

As to `Cc1cc(NC(=O)Nc2ccc(Cl)cc2F)c2ccccc2n1`, the figures for the inhibition in experiment [1], in experiment [2] and in experiment [3] were 3.45%, 4.56% and 1.56%, respectively.

As for `O=C(N[C@@H](Cc1cc(F)cc(F)c1)[C@H](O)CNCc1cccc(C(F)(F)F)c1)c1cc(C2CCCC2)cc(N2CCCC2=O)c1`, the values for the inhibition in experiment [1], in experiment [2] and in experiment [3] were 1.51%, 1.51% and 1.95%, respectively.

In the case of `O=C(NCCSCc1c(F)cccc1Cl)c1cnc2c(c1)nc(-c1c[nH]c(-c3ccccc3)n1)n2CCc1c[nH]cn1`, the inhibition was determined as 2.77% in experiment [1], 2.22% in experiment [2] and 0.97% in experiment [3].

Regarding `Cc1nc2ccc3ccc(CNc4ccc(C#N)cc4)cc3c2c(=O)[nH]1`, the inhibition amounted to 50.2% in experiment [1], 39.6% in experiment [2] and 56% in experiment [3].

Take `CN1CC[C@@H](Oc2cc(C(=O)NCc3ccc(Cl)c(Cl)c3)ccc2C(F)(F)F)C1`: the inhibition in experiment [1] is -0.85%; in experiment [2], -1.04%; in experiment [3], 0.48%.

On to `Cc1cccc(CC2CC(=O)N(c3ccc([N+](=O)[O-])cc3)C2=O)c1` (centres undefined), for which the inhibition came out at 7.63% in experiment [1], 7.62% in experiment [2] and 7.64% in experiment [3].

In the case of `O=[N+]([O-])c1ccc(Nc2nc(N/N=C/c3cccc(O)c3)nc(N3CCCC3)n2)cc1`, the results for the inhibition in experiment [1], in experiment [2] and in experiment [3] were 3.46%, 3.1% and 1.31%, respectively.

With `Cc1cc([N+](=O)[O-])ccc1NC(=O)Nc1cccc(C(F)(F)F)c1`, the inhibition came to 5.58% in experiment [1], 3.9% in experiment [2] and 4.81% in experiment [3].

Take `NS(=O)(=O)c1ccc(Nc2nccc(-c3c(-c4cccc(NC(=O)c5c(F)cccc5F)c4)nn4ccccc34)n2)cc1`: the figures for the inhibition in experiment [1], in experiment [2] and in experiment [3] were 11.8%, 14.8% and 8.76%, respectively.

Regarding `COc1ccccc1-c1cc(C(=O)N2CCN(S(=O)(=O)c3ccc(C)cc3)CC2)[nH]n1`, the inhibition in experiment [1] is 6.02%; in experiment [2], 3.73%; in experiment [3], -0.58%.

For `O=S(=O)(c1ccc2ccccc2c1)N1CCCN(Cc2ccc(OCCCN3CCCCC3)cc2)CC1`, the inhibition in experiment [1] is 63%; in experiment [2], 71.4%; in experiment [3], 45.5%.

Take `Cc1cc(=NN=Cc2ccccn2)c2cc(C(F)(F)F)ccc2[nH]1`: the inhibition in experiment [1] is -0.43%; in experiment [2], -1.03%; in experiment [3], -1.17%.

For `COc1cc(NCC(CN)Cc2ccc3c(c2)OCO3)nc2ccccc12` (centres undefined), the inhibition was 4.7% in experiment [1], 3.95% in experiment [2] and 5.88% in experiment [3].
